Measured values reported in PubChem BioAssay (NCI).
The panel holds about 83,000 compounds, 20% with a hit somewhere; the sample as a whole holds those more often.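 For each line, cells grew in 96-well plates with the test compound present at a single concentration for 48 hours.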 Activity calls are given as the source filed them. How the source made its calls: active means growth percent below 10; inactive means the rest.

Legend:
Test in all cases: NCI-60 one-dose screen, 48 h (100 = growth as untreated, 0 = no growth, -100 = all killed)
Conditions in all cases: 10 µM unless noted
[1] = test system: NCI-H226 lung
[2] = test system: NCI-H322M lung
[3] = test system: HOP-62 NSCLC
[4] = test system: NCI-H460 lung
[5] = test system: HOP-92 NSCLC
[6] = test system: NCI-H522 lung
[7] = test system: A549/ATCC NSCLC
[8] = test system: 786-0 renal
[9] = test system: COLO 205 colon

Row | Structure (SMILES) | growth [1] | growth [2] | growth [3] | growth [4] | growth [5] | growth [6] | growth [7] | growth [8] | growth [9]
1 | O=C(COc1ccccc1)N1N=C(c2ccc(Cl)cc2)CC1c1c[nH]c2ccccc12 (stereo unspecified) | 65.2% (inactive) | 86.4% (inactive) | 66.6% (inactive) | 47.9% (inactive) | 62.1% (inactive) | 73.9% (inactive) | 58.4% (inactive) | 71% (inactive) | 86.9% (inactive)
2 | C=C1C(=O)O[C@H]2[C@H]1CC/C(Cn1cc(-c3ccc(N)cc3)nn1)=C\CC[C@@]1(C)O[C@@H]21 | -14.3% (active) | 78.9% (inactive) | 51.4% (inactive) | 74% (inactive) | -44.3% (active) | -73.2% (active) | 48.6% (inactive) | -61.3% (active) | -63.5% (active)
3 | CCC1CCc2nc3sc(C(=O)Nc4ccccc4C)c(N)c3cc2C1 (stereo unspecified) | 62.7% (inactive) | 56.5% (inactive) | 54.5% (inactive) | 31.5% (inactive) | 41.9% (inactive) | 28.6% (inactive) | 41.2% (inactive) | 50.6% (inactive) | 17% (inactive)
4 | CC(C)C[C@H](NC(=O)Cn1ccc(NCc2ccccc2)cc1=O)B(O)O | -75% (active) | 91.3% (inactive) | 44.9% (inactive) | 60.5% (inactive) | 2.85% (active) | -20.7% (active) | 40.4% (inactive) | 20.6% (inactive) | 32% (inactive)
5 | Cc1nc2sccn2c1-c1csc(Nc2ccccc2Cl)n1 | 57.7% (inactive) | 64.4% (inactive) | 54.2% (inactive) | 35.3% (inactive) | 60.9% (inactive) | 41.9% (inactive) | 34.4% (inactive) | 55.3% (inactive) | 41.6% (inactive)
6 | O=C(CSc1nc(-c2ccc(Cl)cc2)cn1-c1ccc(Cl)cc1)c1ccc(Br)cc1 | 68.4% (inactive) | 94.2% (inactive) | 48.3% (inactive) | 50.8% (inactive) | 43.9% (inactive) | 58.8% (inactive) | 59.2% (inactive) | 34.7% (inactive) | 81.7% (inactive)
7 | CCn1cc(C(=O)O)c(=O)c2cc(F)c(N3CCN(S(=O)(=O)c4c(C)cc(C)cc4C)CC3)cc21 | 87.4% (inactive) | 83.5% (inactive) | 71.5% (inactive) | 82.8% (inactive) | 76.9% (inactive) | 86.5% (inactive) | 78% (inactive) | 102% (inactive) | 93.2% (inactive)
8 | COc1cc(C(=O)CCCl)ccc1O | 88.9% (inactive) | 106% (inactive) | 112% (inactive) | 106% (inactive) | 95.6% (inactive) | -24.2% (active) | 102% (inactive) | 106% (inactive) | 109% (inactive)
9 | O=C(CNC(=O)c1cccc2ccccc12)Nc1ccccc1Oc1ccccc1 | 49.2% (inactive) | 41.8% (inactive) | 24.6% (inactive) | -2.87% (active) | -1.24% (active) | -10.5% (active) | 9.48% (active) | 16.3% (inactive) | -8.22% (active)
